Read-outs that look alike come from different tables or passages of the source.
Columns and labels:
Parameters in all cases: species or system human, MV4-11 + K-562 + COLO205 + SK-N-BE2 + OVCAR-8
STK4 = details: read-out: apparent Kd, n = 1
ATM = details: read-out: apparent Kd, n = 1
CDK16 = details: read-out: apparent Kd, compound concentrations: 100 nM and 1000 nM (sheet 'Samples'), n = 1
MAPK9 = details: read-out: apparent Kd, compound concentrations: 100 nM and 1000 nM (sheet 'Samples'), n = 1
PIP4K2C = details: read-out: apparent Kd, n = 1
PRKAG2 = details: read-out: apparent Kd, n = 1
AURKA = details: read-out: apparent Kd; compound concentrations:100 nM and 1000 nM (sheet 'Samples'); n = 1
BCR = details: read-out: apparent Kd; compound concentrations:100 nM and 1000 nM (sheet 'Samples'); n = 1
CAMKK2 = details: read-out: apparent Kd; compound concentrations:100 nM and 1000 nM (sheet 'Samples'); n = 1
CHEK1 = details: read-out: apparent Kd, n = 1
EPHA4 = details: read-out: apparent Kd; compound concentrations:100 nM and 1000 nM (sheet 'Samples'); n = 1
EPHA5 = details: read-out: apparent Kd; compound concentrations:100 nM and 1000 nM (sheet 'Samples'); n = 1
EPHB2 = details: read-out: apparent Kd; compound concentrations:100 nM and 1000 nM (sheet 'Samples'); n = 1
EPHB4 = details: read-out: apparent Kd; compound concentrations:100 nM and 1000 nM (sheet 'Samples'); n = 1
TNK1 = details: read-out: apparent Kd; compound concentrations:100 nM and 1000 nM (sheet 'Samples'); n = 1
CSNK1D = details: read-out: apparent Kd, compound concentrations: 100 nM and 1000 nM (sheet 'Samples'), n = 1
MARK3 = details: read-out: apparent Kd, compound concentrations: 100 nM and 1000 nM (sheet 'Samples'), n = 1
RPS6KA4 = details: read-out: apparent Kd, compound concentrations: 100 nM and 1000 nM (sheet 'Samples'), n = 1
PRKACA = details: read-out: apparent Kd, compound concentrations: 100 nM and 1000 nM (sheet 'Samples'), n = 1
PRKACB = details: read-out: apparent Kd; compound concentrations: 100 nM and 1000 nM (sheet 'Samples'), CATDS: 4.09510310832654E-2; n = 1
[1] = compound concentrations:100 nM and 1000 nM (sheet 'Samples')

## Cc1cccc(Nc2nc(N[C@H]3CCNC3)ncc2C(N)=O)c1.Cl [GSK2197149A]
STK4; [1]
  potency estimated from few doses: 1490 nM

## CCn1c(-c2cccnc2O)nc2cnccc21 [SB-736715]
ATM; compound concentrations: 100 nM and 1000 nM (sheet 'Samples'), CATDS: 6.3051453748071404E-2
  potency estimated from few doses: 146 nM
CDK16; CATDS: 1.2342830833646699E-2
  potency estimated from few doses: 2030 nM
MAPK9; CATDS: 1.25360352526476E-2
  potency estimated from few doses: 1950 nM
PIP4K2C; compound concentrations: 100 nM and 1000 nM (sheet 'Samples'), CATDS: 1.9889508399788002E-2
  potency estimated from few doses: 761 nM
PRKAG2; compound concentrations: 100 nM and 1000 nM (sheet 'Samples'), CATDS: 1.6059828940045699E-2
  potency estimated from few doses: 1130 nM
STK4; compound concentrations: 100 nM and 1000 nM (sheet 'Samples'), CATDS: 1.39715497774644E-2
  potency estimated from few doses: 1510 nM

## CN(C)CCNC(=O)Nc1ccc(N(C)c2ccnc(Nc3ccc(CS(C)(=O)=O)cc3)n2)cc1.Cl [GW830900A]
AURKA
  potency estimated from few doses: 893 nM
PIP4K2C; [1]
  potency estimated from few doses: 1840 nM

## CNCc1ccc(-c2cc(-c3nc(-c4ccc(S(=O)(=O)C(C)C)cc4)cnc3N)on2)cc1 [VE-822]
ATM; [1]
  potency estimated from few doses: 13.5 nM
PIP4K2C; [1]
  potency estimated from few doses: 186 nM

## CC(=O)N[C@@H](Cc1ccc(OP(=O)(O)O)cc1)C(=O)N[C@H]1CCC(=O)N2CCC[C@@H](C(=O)NCc3ccc(Cl)cc3)N2C1=O [RO0325308-000]
BCR
  potency estimated from few doses: 604 nM
CAMKK2
  potency estimated from few doses: 1320 nM
CHEK1; [1]
  potency estimated from few doses: 1950 nM
EPHA4
  potency estimated from few doses: 843 nM
EPHA5
  potency estimated from few doses: 770 nM
EPHB2
  potency estimated from few doses: 56.3 nM
EPHB4
  potency estimated from few doses: 59.9 nM
PIP4K2C; [1]
  potency estimated from few doses: 1270 nM
PRKAG2; [1]
  potency estimated from few doses: 570 nM
TNK1
  potency estimated from few doses: 468 nM

## O=C(O)C(F)(F)F.O=c1[nH]ccc2nc(N[C@@H]3CCNC3)nc(Nc3ccc4c(c3)S(=O)(=O)CC4)c12 [GSK2181306A]
CDK16; CATDS: 1.11902252687631E-2
  potency estimated from few doses: 620 nM
CHEK1; compound concentrations: 100 nM and 1000 nM (sheet 'Samples'), CATDS: 1.0862390298074001E-2
  potency estimated from few doses: 672 nM
CSNK1D; CATDS: 9.27581508882039E-3
  potency estimated from few doses: 1080 nM
MARK3; CATDS: 1.24991581563988E-2
  potency estimated from few doses: 470 nM
PRKAG2; compound concentrations: 100 nM and 1000 nM (sheet 'Samples'), CATDS: 1.2141088500549201E-2
  potency estimated from few doses: 504 nM
RPS6KA4; CATDS: 1.6454900639240402E-2
  potency estimated from few doses: 258 nM
STK4; compound concentrations: 100 nM and 1000 nM (sheet 'Samples'), CATDS: 2.0109118463760199E-2
  potency estimated from few doses: 175 nM

## Cc1cc(-c2ccnc(Nc3cccc(C#N)c3)n2)cc(C)c1O [GSK1440913A]
PIP4K2C; compound concentrations: 100 nM and 1000 nM (sheet 'Samples'), CATDS: 0.18719100340522599
  potency estimated from few doses: 168 nM

## c1ccc(-c2n[nH]cc2Nc2ccnc3ccccc23)nc1 [GW694077X]
CSNK1D; CATDS: 2.5323353021981399E-2
  potency estimated from few doses: 1390 nM
MAPK9; CATDS: 2.3391396830632599E-2
  potency estimated from few doses: 1900 nM

## Cl.Cl.NC(CNC(=O)c1cc(Br)c(-c2ccnc3[nH]ccc23)s1)c1ccccc1.NC(CNC(=O)c1cc(Br)c(-c2ccnc3[nH]ccc23)s1)c1ccccc1 (stereo not shown) [GSK1322949A]
PRKACA; CATDS: 2.91010350116075E-2
  potency estimated from few doses: 1300 nM

## COc1cc[nH]c1/C=C1\C(=O)Nc2ccc(F)c(C#CC3(O)CCNCC3)c21.Cl [RO0282986-001]
CDK16; CATDS: 3.6317667749827198E-2
  potency estimated from few doses: 71.4 nM
MAPK9; CATDS: 1.5639148944551099E-2
  potency estimated from few doses: 359 nM
MARK3; CATDS: 1.4968914388982501E-2
  potency estimated from few doses: 398 nM
RPS6KA4; CATDS: 2.8007008589504299E-2
  potency estimated from few doses: 111 nM
STK4; compound concentrations: 100 nM and 1000 nM (sheet 'Samples'), CATDS: 1.59534503193824E-2
  potency estimated from few doses: 343 nM

## NCC(NC(=O)c1cc(-c2cn[nH]c2)c(-c2ccnc3[nH]ccc23)s1)c1ccccc1.NCC(NC(=O)c1cc(-c2cn[nH]c2)c(-c2ccnc3[nH]ccc23)s1)c1ccccc1.O=C(O)C(F)(F)F.O=C(O)C(F)(F)F (stereo not shown) [GSK1325775A]
CSNK1D; CATDS: 2.89439417277669E-2
  potency estimated from few doses: 2450 nM
PRKACA; CATDS: 4.90722253933666E-2
  potency estimated from few doses: 503 nM
PRKACB
  potency estimated from few doses: 782 nM

## c1cnn2ncc(-c3ccnc(Nc4ccc5c(c4)OCCO5)n3)c2c1 [GW806290X]
CDK16; CATDS: 2.45493373786023E-2
  potency estimated from few doses: 989 nM
CSNK1D; CATDS: 2.68711493268559E-2
  potency estimated from few doses: 761 nM
MAPK9; CATDS: 2.34417692705663E-2
  potency estimated from few doses: 1140 nM
PIP4K2C; compound concentrations: 100 nM and 1000 nM (sheet 'Samples'), CATDS: 7.0230989511161995E-2
  potency estimated from few doses: 96.8 nM

## CS(=O)(=O)Nc1ccc(-c2ccnc3[nH]ccc23)cc1 [GSK993273A]
PIP4K2C; [1]
  potency estimated from few doses: 482 nM

## CNc1cc(-c2ccc3c(N)n[nH]c3c2)nc(N)n1 [GSK2224810A]
PRKAG2; [1]
  potency estimated from few doses: 1090 nM

Reference: PMC11062922 (Nature Chemical Biology, 2023)
